Test results: ChEMBL document CHEMBL4513146, “CO-ADD screening of Karazin Kharkiv National University (Ukraine) compounds”
Entries with a potency or affinity are not part of this list.

Columns and labels:
Staphylococcus aureus = conditions: Concentration 32 ug.mL-1;; ASSAY_TEST Inhibition of Bacterial Growth; detection method Absorption (OD600); MEDIA CAMHB; plate type 384well; NBS; CORNING #3640; time 18 hr
Escherichia coli = conditions: Concentration 32 ug.mL-1;; ASSAY_TEST Inhibition of Bacterial Growth; detection method Absorption (OD600); MEDIA CAMHB; plate type 384well; NBS; CORNING #3640; time 18 hr

Compound | Inhibition (Staphylococcus aureus) [%] | Inhibition (Escherichia coli) [%]
COc1ccc(CNC(=O)Cn2nc3c(N4CC(C)CC(C)C4)nccn3c2=O)cc1 (configuration not stated) | 7.67 | -5.82
CCC(C)NC(=O)Cn1c(=O)c2nnc(C)n2c2ccccc21 (configuration not stated) | 9.8 | -2.5
CC(=O)c1cccc(NC(=O)Cn2c(=O)c3nnc(C(C)C)n3c3ccccc32)c1 | 9.36 | 0.14
COc1ccc(NC(=O)Cn2nc3c4cc(-c5ccc(Cl)cc5)nn4ccn3c2=O)c(OC)c1 | 9.6 | 5.1
Cc1ccc(Sc2nccn3c(=O)n(CC(=O)Nc4c(C)cc(C)cc4C)nc23)c(C)c1 | 17.35 | 1.82
CCOc1ccc(NC(=O)Cn2nc3c(Oc4ccc(C)cc4)nccn3c2=O)cc1 | 5.72 | -4.41
COc1ccc(OC)c(NC(=O)Cn2nc3ccc(-c4ccc(Cl)cc4)nn3c2=O)c1 | 10.25 | -2.3
COC(=O)c1cccc(NC(=O)Cn2nc3c(SCc4ccc(Cl)cc4)nccn3c2=O)c1 | 6.19 | -8.47
O=C(CSc1nnc2c(=O)n(-c3ccccc3)ccn12)Nc1ccc(Br)cc1F | 2.85 | -9.92
CCOc1ccc(-n2ccn3c(SCC(=O)c4ccc(OC)c(OC)c4)nnc3c2=O)cc1 | 21.02 | 1.32
Cc1nnc2c(SCC(=O)N3CCN(c4ccccc4F)CC3)nc3ccccc3n12 | 19.81 | 5.15
O=c1c2nnc(SCc3ccccc3F)n2ccn1-c1ccc(Br)cc1 | 14.85 | -2.34
COc1ccc(-c2cc3c4nnc(SCC(=O)Nc5cc(Cl)ccc5C)n4ccn3n2)cc1 | -1.91 | -8.79
CC(C)CCn1c(=O)c2ccc(C(=O)NC3CCCCC3)cc2n2c(=S)[nH]nc12 | -4.78 | -9.84
CCc1ccc(NC(=O)Cn2nc3n(Cc4ccco4)c(=O)c4sccc4n3c2=O)cc1 | -4.41 | -6.35
Cc1ccc(Oc2nccn3c(=O)n(CC(=O)Nc4ccc(Br)cc4)nc23)cc1 | 6.95 | -5.29
COCCCNC(=O)CSc1nnc2c(=O)n(Cc3ccccc3)ccn12 | 7.01 | -1.7
O=C(CSc1nnc2ccc(C(=O)Nc3cccc(F)c3)cn12)Nc1ccc(F)c(F)c1 | 8.43 | 1.09
CC(C)NC(=O)Cn1nc2n(Cc3ccco3)c(=O)c3sccc3n2c1=O | 9.36 | 3.27
Cc1ccc(C)c(Cn2nc3c(=O)n(-c4cccc(Cl)c4C)ccn3c2=O)c1 | -0.35 | -10.27
CCc1ccccc1NC(=O)Cn1nc2c(SCc3ccc(Cl)cc3)nccn2c1=O | 9.03 | -5.25
Cc1ccc(C)c(Cn2nc3n(CCC(C)C)c(=O)c4sccc4n3c2=O)c1 | 8.96 | 1.02
Cc1ccc(-c2ccc3nn(CC(=O)NCc4ccc(Cl)cc4)c(=O)n3n2)cc1C | -0.74 | -5.52
Cc1ccc(NC(=O)Cn2nc3c(SCc4ccccc4)nccn3c2=O)cc1C | 6.06 | -10.79

Compound | Inhibition (Staphylococcus aureus) [%] | Inhibition (Escherichia coli) [%]
COc1ccccc1NC(=O)Cn1nc2c3cc(-c4ccc(Cl)cc4)nn3ccn2c1=O | 5.68 | -3.99
Cc1ccc(-c2cc3c4nn(CC(=O)Nc5ccccc5Br)c(=O)n4ccn3n2)cc1C | 9.34 | -2.39
Cc1cc2nn(CC(=O)N3CCCc4ccccc43)c(=O)n2c(Nc2ccc(F)cc2)n1 | 6.5 | -0.15
CC(C)CCn1c(=O)c2sccc2n2c(=O)n(CC(=O)N3CCC(Cc4ccccc4)CC3)nc12 | -19.02 | -15.19
COc1cccc(-n2ccn3c(SCC(=O)NCc4ccc(C)cc4)nnc3c2=O)c1 | -1.77 | 2.15
CCCCc1ccc(NC(=O)Cn2nc3c(N4CCN(c5ccccc5C)CC4)nccn3c2=O)cc1 | 0.53 | -13.2
CCOC(=O)c1ccc(NC(=O)CSc2nnc3c4cc(-c5ccc(OC)cc5)nn4ccn23)cc1 | 10.14 | 2.37
Cc1nnc2ccc(S(=O)(=O)N(Cc3ccc(F)cc3)c3ccc4c(c3)OCO4)cn12 | 6.11 | -4.59
COc1cccc(Sc2nc3ccccc3n3c(=O)n(CC(=O)Nc4ccc(C)c(C)c4)nc23)c1 | 2.16 | 0.23
CC(C)c1nnc2c(SCC(=O)Nc3cccc(Cl)c3)nc3ccccc3n12 | 8.54 | 0
CCOc1ccc(-n2ccn3c(SCC#N)nnc3c2=O)cc1 | 8.92 | 2.37
Cc1ccc(-c2ccc3nn(CC(=O)Nc4ccc(Cl)c(C(F)(F)F)c4)c(=O)n3n2)cc1C | -0.53 | -10.28
O=C(Cn1nc2c(Oc3ccccc3)nccn2c1=O)Nc1cc(F)ccc1F | -5.96 | -11.57
COc1ccc(NC(=O)Cn2nc3c(Oc4ccccc4)nccn3c2=O)cc1 | 9.87 | -1.88
O=C(Cn1nc2c(N3CCOCC3)nc3ccccc3n2c1=O)Nc1ccccc1Br | 3.23 | -2.52
Cc1cc(C)cc(N(Cc2ccccc2F)S(=O)(=O)c2cccn3c(C)nnc23)c1 | 15.31 | -0.2
CCc1ccc(N(Cc2cccc(F)c2)S(=O)(=O)c2cccn3c(CC)nnc23)cc1 | 13.65 | -0.18
CCc1ccccc1Sc1nccn2c(=O)n(CC(=O)Nc3cc(C)ccc3C)nc12 | 15.04 | 0.5
CCc1nnc2c(S(=O)(=O)N(Cc3cc(F)cc(F)c3)c3ccc(C)cc3)cccn12 | 10.46 | -5.17
O=C(Cn1nc2c(SC3CCCCC3)nccn2c1=O)Nc1ccc(F)c(Cl)c1 | -11.33 | -12.19
C=Cc1ccc(CSc2nnc3c(=O)n(-c4ccc(F)cc4)ccn23)cc1 | 18.57 | -2.33
COc1ccc(N2CCN(C(=O)Cn3nc4ccc(S(=O)(=O)C(C)(C)C)nn4c3=O)CC2)cc1 | 12.76 | 0.99
O=S(=O)(c1ccc2nncn2c1)N(Cc1ccccc1F)c1cccc(F)c1 | -5.69 | -18.72
COc1cc(NC(=O)C(C)Sc2nnc3c(=O)n(-c4ccc(C)c(C)c4)ccn23)cc(OC)c1 (configuration not stated) | -0.67 | -10.24

Compound | Inhibition (Staphylococcus aureus) [%] | Inhibition (Escherichia coli) [%]
CCOc1ccccc1NC(=O)Cn1nc2c(N3CCN(c4ccccc4C)CC3)nccn2c1=O | -2.13 | -13.69
Cc1cccc(NC(=O)Cn2nc3c(Sc4ccccc4)nccn3c2=O)c1 | -16.15 | -1.95
O=c1c2nn(Cc3ccc(F)cc3)c(=O)n2ccn1-c1ccccc1 | 14.99 | -4.05
COc1ccc(NC(=O)Cn2nc3c4cc(-c5ccc(C)cc5)nn4ccn3c2=O)c(OC)c1 | 1.08 | -1.29
O=C(Cn1nc2c3cc(-c4ccccc4)nn3ccn2c1=O)N1CCN(c2ccccc2F)CC1 | 4.61 | -0.58
CCOc1ccc(NC(=O)Cn2nc3c(N4CCCC(C)C4)nccn3c2=O)cc1 (configuration not stated) | 4.96 | -4.53
COc1ccc(NC(=O)CSc2nnc3c(=O)n(-c4cccc(F)c4)ccn23)cc1OC | 3.1 | -11.05
N#CCn1nc2n(CCC(=O)NC3CCCCC3)c(=O)c3ccccc3n2c1=O | 8.56 | 0.43
COc1cc(OC)c(NC(=O)Cn2nc3ccc(Sc4cccc(F)c4)nn3c2=O)cc1Cl | 4.57 | -1.59
CCCCc1ccc(NC(=O)Cn2nc3ccc(-c4ccc(C)c(C)c4)nn3c2=O)cc1 | 7.91 | -1.54
CCc1nnc2ccc(S(=O)(=O)N(Cc3ccc(F)cc3)c3ccccc3)cn12 | -1.95 | -12.51
Cc1ccc(NC(=O)Cn2nc3cc(C)nc(Nc4ccc(F)cc4)n3c2=O)cc1 | 6.17 | -2.28
CCOC(=O)c1ccccc1NC(=O)Cn1nc2c3cc(-c4ccc(Cl)cc4)nn3ccn2c1=O | 7.33 | 2.34
COc1ccccc1NC(=O)Cn1nc2c3cc(-c4ccc(C)c(C)c4)nn3ccn2c1=O | 6.99 | 2.41
Cc1ccc(CN(c2cccc(F)c2)S(=O)(=O)c2ccc3nnc(C)n3c2)cc1 | -4.51 | -15.84
COc1ccc(-c2cc3c4nnc(SCC(=O)Nc5ccccc5F)n4ccn3n2)cc1 | -1.6 | -2.74
CCCCOc1ccc(-c2cc3c4nnc(SCC(=O)NCc5ccc(OC)cc5)n4ccn3n2)cc1 | -2.43 | -7.34
Cc1ccc(NC(=O)Cn2nc3c4c5c(sc4ncn3c2=O)CCCC5)cc1C | 0.13 | -5.89
COc1ccccc1-n1ccn2c(SCC(=O)Nc3ccc(F)cc3F)nnc2c1=O | -4.28 | 0.2
CCOC(=O)c1ccc(NC(=O)Cn2nc3ccc(Sc4ccccc4)nn3c2=O)cc1 | 9.67 | -3.7
O=C(Cn1nc2ccc(SC3CCCCC3)nn2c1=O)Nc1ccc2c(c1)OCO2 | -7.41 | -17.56
CCOC(=O)c1ccc(NC(=O)Cn2nc3c4cc(-c5ccc(C)cc5)nn4ccn3c2=O)cc1 | -5.61 | -8.93
CCc1ccc(NC(=O)Cn2nc3c(Sc4ccccc4)nccn3c2=O)cc1 | 6.66 | -4.33
